Each structure is given as a SMILES string. Several values for one entry are separate records, joined by “and”; a condition that tells them apart may be missing. Identical values can stand only once. Screen size: about 650,000 compounds; about 6,800 (1%) were called active. Cut-off read from the data, not from the text of the source: active = activation above about 4.9%; inactive = the rest. The sample as a whole holds a higher share of actives than the screen did.

Chain of G-protein coupled receptor 151 (Homo sapiens) (Q8TDV0 whole entry, looked up): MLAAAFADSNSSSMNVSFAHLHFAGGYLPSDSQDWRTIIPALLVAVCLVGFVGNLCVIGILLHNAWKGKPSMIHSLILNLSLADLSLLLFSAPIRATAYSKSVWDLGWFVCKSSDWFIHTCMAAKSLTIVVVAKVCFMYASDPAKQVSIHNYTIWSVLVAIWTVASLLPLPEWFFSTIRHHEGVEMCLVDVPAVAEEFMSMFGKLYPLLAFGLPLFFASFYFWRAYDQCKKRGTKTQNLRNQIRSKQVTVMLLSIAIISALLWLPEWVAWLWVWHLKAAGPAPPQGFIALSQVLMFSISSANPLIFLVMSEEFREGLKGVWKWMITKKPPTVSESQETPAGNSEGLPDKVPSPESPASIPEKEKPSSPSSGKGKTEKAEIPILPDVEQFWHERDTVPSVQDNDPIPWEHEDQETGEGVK

This assay has as its target G-protein coupled receptor 151 (Homo sapiens) (UniProt Q8TDV0). The assay is described as follows: activators of human GPR151, primary screen, cell-based, PathHunter beta-arrestin, luminescence (AID 1508602).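 Note: 0% = median of compound wells and 100% = cells with positive control.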 Particulars: PathHunter beta-arrestin GPR151 cells, at 11.2 µM, active compounds read high.
For `N#CCCn1c2ccc(Cl)cc2c2cc(Cl)ccc21`, the activation was 2.4% (inactive).
`c1ccc(-c2nc(-c3cccs3)[nH]c2-c2cccs2)cc1`: the activation is 6.25% (active).
Turning to `CCc1ccc(S(=O)(=O)NCc2csc(-c3ccccc3)n2)cc1`, the activation was -1.08% (inactive).
In the case of `COc1ccc(OC)c(-c2cc(Cl)c3c(c2)CC(CNC(=O)CSC)O3)c1` (configuration not stated), the activation is 0.143% (inactive).
Turning to `CCc1ccc(NC(=O)CCS(=O)(=O)c2cc3c(cc2Cl)NC(=O)CO3)cc1`, the activation is 0.977% (inactive).
As to `CCOc1ccc(/C=C2N=C(/C=C/c3cccc(Cl)c3Cl)OC\2=O)cc1`, the activation is 6.64% (active).
Take `O=C(O)COc1ccc(N2C(=O)C(=O)/C(=C(\O)c3ccccc3)C2c2ccc(Cl)cc2Cl)cc1` (configuration not stated): the activation was 6.19% (active).
The value for `COc1cc(C(=O)NCCC(=O)NCC2COc3ccccc3O2)cc(OC)c1OC` (configuration not stated) was -0.141% (inactive); that for `CCc1ccc(-c2oc(C)c(C)[n+]2[O-])cc1` was -2.56% (inactive); that for `Cc1cc(C)c(S(=O)(=O)Nc2cccc(N3CCCS3(=O)=O)c2)c(C)c1` was 0.72% (inactive).
Take `CCOc1ccc(NC(=O)COc2cc(C)c(Cl)c(C)c2)cc1`: the activation is -0.356% (inactive).
Turning to `CN(C)S(=O)(=O)c1cccc(C(=O)N2CCCc3ccccc32)c1`, the activation was 1.08% (inactive).
Turning to `COc1ccc(N2C(=O)CSC2c2ccccc2F)cc1Cl` (configuration not stated), the activation was -0.327% (inactive).
Consider `CC(C)(C)OC(=O)N1CCC[C@H](Cn2cc(C(=O)O)nn2)C1`, for which the activation was 6.74% (active).
The value for `COc1cccc(-c2nc3cc(NC(=O)c4cncc(Br)c4)ccc3o2)c1` was -0.0884% (inactive); that for `Cc1sc2ncnc(SC3CCCCN(C(=O)c4ccc(F)cc4)C3=O)c2c1C` (configuration not stated) was 2.61% (inactive).
Take `COc1ccc(-c2c(C)oc3cc(OC)ccc3c2=O)cc1`: the activation is 0.167% (inactive).
The value for `Cc1ccccc1-c1cccc(CN2CCC(=O)N(C)CC2)c1` was 0.112% (inactive); that for `COc1ccccc1NC(=O)c1c(NCc2cccs2)sc2c1CCCC2` was 1.25% (inactive); that for `CCOc1ccc(/C(O)=C2/C(=O)C(=O)N(CCN(CC)CC)C2c2ccc(C)cc2)c(C)c1` (configuration not stated) was 0.496% (inactive).
Turning to `COc1ccc(C(=O)Cc2cc3ccccc3oc2=O)c(OC)c1`, the activation was 8.65% (active).
Turning to `O=C(/C=C/c1ccccc1Cl)Nc1ccc(I)cc1`, the activation is 1.42% (inactive).
As for `Cc1ccc(C)c(CN2CCC(n3nccc3NC(=O)C(C)(C)C)CC2)c1`, the activation is 5.02% (active).
As for `COc1cc2ccccc2cc1C(=O)Nc1ccc2c3c(cccc13)CC2`, the activation was 1.02% (inactive).
The value for `CC12c3ccccc3C(c3ccccc31)C1C(=O)N(c3cccc(C(=O)O)c3)C(=O)C12` (configuration not stated) was -0.158% (inactive); that for `O=C(NCc1nnc(SCC(=O)N2N=C(c3cccs3)CC2c2ccc(F)cc2)n1Cc1ccccc1)c1cccc(F)c1` (configuration not stated) was 5.02% (active); that for `COC(=O)c1c(NC(=O)Nc2ccc(Cl)c(Cl)c2)sc2c1CCCC2` was 8.57% (active).
Regarding `CSc1ncc(C(=O)Nc2ccc(F)cc2C)c(C)n1`, the activation is -0.309% (inactive).
Regarding `O=C(NCCO)c1cnc(NC2CCN(Cc3ccccc3)CC2)s1`, the activation is 7.19% (active).
As for `O=C(c1ncoc1-c1cccs1)N1CCN(c2ccc(C(F)(F)F)cn2)CC1`, the activation is 0.0668% (inactive).
For the compound `COc1ccc2c(Cl)c(C(=O)Nc3ccc(N(C)C(C)=O)cc3)sc2c1`, the activation was 0.165% (inactive).
For the compound `O=C1CCC(CCNCc2ccccc2)N1CCc1ccccc1F` (configuration not stated), the activation is 1.45% (inactive).
The value for `Cc1ccc(N2C(=O)CC(NCc3ccc(F)cc3)C2=O)cc1` (configuration not stated) was -0.0057% (inactive); that for `O=[N+]([O-])c1ccc(S(=O)(=O)NCCc2ccccc2)cc1` was 0.345% (inactive); that for `CCCCCn1c(=S)[nH]c2cc(C(=O)NCc3ccc4c(c3)OCO4)ccc2c1=O` was -1.93% (inactive).
With `CCOc1ccc(CCNC(=O)Cn2c(-c3cncs3)nc3ccccc32)cc1OCC`, the activation is -0.67% (inactive).
For the compound `COc1ccc(CCNc2cc(C)nc(Nc3cccc(N(C)C)c3)n2)cc1`, the activation is 8.12% (active).
As for `O=C(Nc1ccc(Cl)c(-c2nc3ccccc3o2)c1)c1cc([N+](=O)[O-])ccc1Cl`, the activation is 0.267% (inactive).
As to `COc1ccc(-c2nc(N)c3[nH]cnc3n2)cc1`, the activation is -0.0768% (inactive).
Take `CCc1cccc(CC)c1NC(=O)CCS(=O)(=O)c1ccc2c(c1)SCC(=O)N2`: the activation was -0.523% (inactive).
Take `CCCCN(C)CCCNC(=O)C1CCN(c2nc3ccc(OC)cc3s2)CC1`: the activation was -1.77% (inactive).
With `CCN(CC)C(=O)C1CCCN(c2ncc(C)c(NCc3cccc(C(F)(F)F)c3)n2)C1` (configuration not stated), the activation was 5.92% (active).
In the case of `CCc1cc2c(=O)c(-c3ccc4c(c3)OCCCO4)coc2cc1OC`, the activation is -0.907% (inactive).
With `CC(=O)c1c(C)[nH]c(C(=O)CN2CCN(C(=O)c3ccccc3)CC2)c1C`, the activation is 0.331% (inactive).
For the compound `CCOC(=O)c1oc2ccc(Br)cc2c1C`, the activation is 1.27% (inactive).
Take `COc1cc(Br)cc(/C=N/NC(=O)c2cc(-c3ccccc3)n[nH]2)c1O`: the activation was 3.1% (inactive).
The value for `COc1cccc(CC2(CCC(=O)NC3CCOC(C)(C)C3)CCC(=O)N2)c1` (configuration not stated) was 1.54% (inactive); that for `Cc1ccc2cc(C#N)c(SCCO)nc2c1` was 6.39% (active).
`Cc1ccc(CS(=O)(=O)CC2Nc3ccc(C(=O)NC4CCCC4)cc3NC2=O)cc1` (configuration not stated): the activation was -0.216% (inactive).
As for `COc1ccc(C2(C(=O)Nc3ccc(C(=O)NCc4ccccc4)cc3)CCOCC2)cc1`, the activation is 0.34% (inactive).
`CCOC(=O)CNC(=O)/C(=C\c1ccc2c(c1)OCO2)NC(=O)c1ccccc1OC`: the activation was 2.88% (inactive).
With `CS(=O)(=O)N(CC(=O)Nc1ccc(F)cc1F)c1cc(Cl)c(Cl)cc1Cl`, the activation is -0.649% (inactive).
Take `C/C(=N\NC(=O)CNC(=O)c1ccccc1Br)c1ccccc1`: the activation is -0.31% (inactive).
As for `COc1cc(C(=O)Nc2c3c(nn2-c2ccc(F)cc2)CSC3)cc(OC)c1OC`, the activation was 1.91% (inactive).
With `CC(=O)c1cccc(-c2cccc(C(=O)Nc3ccc(N4CCOCC4)cc3)c2)c1`, the activation is -0.102% (inactive).
With `CCCCOC(=O)C1=C(C)NC2=C(C(=O)CCC2)C1c1ccccc1[N+](=O)[O-]` (configuration not stated), the activation is 1.59% (inactive) and 0.946% (inactive).
With `OC(COc1ccccc1F)CN1CCOCC1` (configuration not stated), the activation is 0.198% (inactive).
Take `Cc1ccc(C(C)C)c(OCCN2CCNCC2)c1`: the activation was 0.889% (inactive).
For `Cc1ccccc1CC1(CO)CCCN(C(=O)CN(C)Cc2ccncc2)C1` (configuration not stated), the activation is 0.125% (inactive).
The value for `CC(=O)Oc1cccc(N2C(=O)C3C4c5ccccc5C(C)(c5ccccc54)C3C2=O)c1` (configuration not stated) was 22.7% (active).
On to `CCCOC(=O)COc1ccc2c(C)cc(=O)oc2c1`, for which the activation is -0.0136% (inactive).
On to `Oc1oc(-c2cccc3ccccc23)nc1C=Nc1ccc2ccccc2c1`, for which the activation was -1.09% (inactive).
The value for `CC(=O)c1ccc(C(=O)NCC2Cc3cc(Cl)cc(-c4ccncc4)c3O2)s1` (configuration not stated) was 1.35% (inactive).
Turning to `CC1CCCN(C(=O)NCc2noc3ccccc23)C1` (configuration not stated), the activation was -1.14% (inactive).
The value for `CCOc1ccc(CN2CCN(Cc3ccc(C)o3)C(CCO)C2)cc1CO` (configuration not stated) was 1.78% (inactive); that for `O=C(CN1CCOCC1)Nc1c(Cl)cc(Cl)cc1Cl` was 8.12% (active).
For `CCOc1ccc(NC(=O)CSC2=C(C#N)C(c3ccc(Cl)cc3Cl)CC(=O)N2)cc1` (configuration not stated), the activation is -1.43% (inactive).
For the compound `CC(=O)OCC#CCSc1nc2ccccc2o1`, the activation is -0.909% (inactive).
The value for `COc1cccc(NC(=O)CCCOc2ccc(C)cc2)c1` was 0.676% (inactive); that for `O=C(CNC(=S)N(Cc1cccs1)C1CCCCC1)NCCC1=CCCCC1` was 2.8% (inactive).
As to `CCC(=O)Nc1cc(-c2ccco2)nn1-c1nc(CC)cc(=O)[nH]1`, the activation was -0.772% (inactive).
For the compound `O=C(c1ccc(CNS(=O)(=O)c2ccc(Cl)cc2)cc1)N1CCCC1`, the activation was 6.5% (active).
`COc1ccc(N2C(=O)CSC2c2cccc(Cl)c2Cl)cc1Cl` (configuration not stated): the activation was 0.734% (inactive).
Take `CCN(CC)C(=O)C1CCCN(c2cccc(C(=O)NCCc3ccc(OC)cc3)c2)C1` (configuration not stated): the activation was -1.08% (inactive).
On to `COc1ccc(S(=O)(=O)n2nc(-c3cc(OC)cc(OC)c3)cc2N)cc1`, for which the activation was -1.02% (inactive).
The value for `Cc1ccc(C2=CC(c3ccccc3F)n3nnnc3N2)cc1` (configuration not stated) was 0.122% (inactive); that for `CC(=O)Nc1nc(C)c(-c2csc(Nc3ccc(C)cc3)n2)s1` was 0.136% (inactive).
Take `c1cnc(Nc2nc(NCc3cccnc3)c3ncn(C4CCCCC4)c3n2)nc1`: the activation was -0.529% (inactive).
Regarding `COc1cc([N+](=O)[O-])ccc1NC(=O)N1CCN(C2CCCCC2)CC1`, the activation was -0.0069% (inactive).
The value for `O=C1N(CC2CCCCC2)CCN1c1ccc(C(F)(F)F)cn1` was -0.812% (inactive).
With `O=C(Nc1ccc(N2CCCC2=O)cc1)c1cncc(Br)c1`, the activation was 5.11% (active).
Take `CCOc1ccccc1OCCCNCc1ccccc1`: the activation is 0.0114% (inactive).
As to `Cc1ccc(C(=O)NCc2nc3nc(C)cc(C)n3n2)cc1`, the activation was 0.459% (inactive).
The value for `CCCN1C(=O)c2ccc(C(=O)Nc3ccc(C(C)=O)cc3)cc2C1=O` was 6.33% (active); that for `COc1cccc(NC(=O)c2sc3ncn(CC(=O)Nc4ccccc4OC)c(=O)c3c2C)c1` was 0.463% (inactive); that for `CCOc1ccc(S(=O)(=O)c2c[nH]c3cc(OC)c(OC)cc3c2=O)cc1` was 0.157% (inactive).
`COc1cc(CN2CCN(C3CCCC3)C(CCO)C2)cc(OC)c1OC` (configuration not stated): the activation is -0.445% (inactive).
For `CCOc1cccc(NC(=O)Cn2nc(-c3ccc4c(c3)OCCO4)ccc2=O)c1`, the activation is 8% (active).
Regarding `Nc1nc(NC(=O)/C=C/c2ccc(Cl)cc2)nn1-c1ccccc1`, the activation was 0.321% (inactive).
The value for `CCn1cc(CNC(=S)Nc2cc(OC)ccc2OC)cn1` was -1.23% (inactive); that for `CCOC(=O)C(C#N)C(C#N)(C(=O)OCC)C1CCCCC1=O` (configuration not stated) was 2.95% (inactive).
Take `Cc1nnc(SCC(=O)Nc2cccc(Cl)c2)[nH]c1=O`: the activation is 0.326% (inactive).
For the compound `CCC(CC)C(=O)Nc1cccc(F)c1`, the activation was 4.27% (inactive).
For `CCOC(=O)c1oc2ccc(C=O)c(Cl)c2c1C`, the activation is 0.651% (inactive).
The value for `O=C(/C=C/Nc1ccccc1NS(=O)(=O)c1ccc([N+](=O)[O-])cc1)c1ccco1` was 6.93% (active); that for `C=CCN(c1ccc(C(=O)Nc2ccc(Br)c(Cl)c2)cc1)S(C)(=O)=O` was 0.888% (inactive); that for `CC(C)[C@@H](N)Cn1nc(-c2cccs2)ccc1=O` was 0.507% (inactive).

For the origin of these results see PubChem BioAssay AID1508602 (The Scripps Research Institute Molecular Screening Center, 2020).
